Hit rate of the full screen: of about 31,000 sequences, about 1,400 (4.5%) were called active.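 How the source made its calls: active means median seed-adjusted z-score above 1 or below -1; inactive means the rest.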 The entries come from a sample that favours actives as a whole.

A short description of the experiment: Novel Modifiers of Survival Motor Neuron (SMN) Protein: Gene Identification via Genome-wide siRNA Screen.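 Further: luminescence tracks full-length SMN protein made from the SMN2 reporter.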 The note with it: HEK293T SMN2-luciferase reporter, siRNA knockdown, 72 h; actives lie on both sides. In outline:
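HEK293T cells stably expressing an SMN2 splicing/cDNA-luciferase reporter were reverse-transfected with a druggable-genome siRNA library and read by luminescence at 72 hours; hits defined by MAD score above 1.0 or below -1.0.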
On the technique in general: Reporter assays use an easily measured gene product as a stand-in for the process of interest.
In the case of GUAGUGAAGUGUAUCCGGATT against ANXA6, the median seed-adjusted z-score was -1.01 (active).

For CAAGAACGUGUACAAGUUUTT against RPN2, the median seed-adjusted z-score was -0.217 (inactive). In the case of GAAUUGGAAGAAGAUAUCATT against RHOBTB3, the median seed-adjusted z-score was 0.256 (inactive). In the case of GAAGAGCUCUUAGAGUGUATT against BCAT1 it was -0.604 (inactive); in that of CGACAAGUCUGACAGGGAUTT against PQBP1, -1.12 (active). As for CAGCAUACUUUAUCGCCUUTT against DICER1, the median seed-adjusted z-score was 0.101 (inactive). Consider AGAUCGUGGUGCAUCCAUATT against ELA1, for which the median seed-adjusted z-score was 0.687 (inactive).

As to CAAUCUUCUUGGGAUUAUUTT against TRPC7, the median seed-adjusted z-score was 0.146 (inactive). In the case of GGACCUCCCUUCAACAUCATT against DYSF it was -0.23 (inactive); in that of GGCGAGGCUUUAUAGUUGATT against ZNF589, -0.0897 (inactive); in that of UCACUAUCAGUACCCAUUATT against CHRNB1, 0.16 (inactive). In the case of CAUUGAAACUGAUAAACCATT against ARCN1 it was -1.25 (active).

As to GCCGAGUCAGUAUCUAUGATT against STARD13, the median seed-adjusted z-score is -0.0337 (inactive). With GGGAGGAUUUGAUCGGACATT against SPEN the figure was -1.69 (active); with AGAGCAAGCGGAAAAGGGATT against HAND1, 0.161 (inactive); with GACGUGGAGUUGAUAAAGATT against DSC3, 0.18 (inactive). In the case of CUCUAACCGUGGUUCCAGATT against SUPT16H it was 1.2 (active).

With UCUGCUAACCUGAAAGUAATT against CARD8, the median seed-adjusted z-score is 0.115 (inactive). Take GCGAAUGAGUGGUAGAGGATT against ARHGAP21: the median seed-adjusted z-score was 0.229 (inactive). With UGAUGAAUGUUAUCGAGAATT against RFC2 the figure was 0.00126 (inactive).

As for GGAGGUCAUUAAAACACCATT against HADH, the median seed-adjusted z-score was 1.11 (active).

In the case of GUGCUAAAUUUAGCUCAAATT against IL2, the median seed-adjusted z-score was 0.0694 (inactive).

For GAAAUACUGCGGUAUAAAATT against SYTL2, the median seed-adjusted z-score is 0.211 (inactive). With GAAGGAAGAUGGUAAGGGATT against IL6ST the figure was -0.518 (inactive); with GGAUGAUGUGCGUAACAGATT against HAO1, 0.421 (inactive).

Take CCAUCCUUCAGGCGAAUUATT against ACTR8: the median seed-adjusted z-score was -0.366 (inactive). Turning to GCAACAGUAUUUCGGUAUATT against CHEK1, the median seed-adjusted z-score was -5.1 (active).

In the case of CGAGUUUGAUGAAAGAGGATT against NT5E, the median seed-adjusted z-score is 0.199 (inactive). With GAUUGGUGGUUGGAACAUUTT against ECE2 the figure was 0.794 (inactive); with CUCCCAUGAUGGCAUCUUATT against HSPB2, 0.247 (inactive); with GAAUUGGCCGUUGGGCUUATT against COX8A, -0.0749 (inactive).

On to UCCCAGUGAUUAUACGUUATT against ARPC4, for which the median seed-adjusted z-score was -0.211 (inactive). On to GGAACGCAGUCGGAUCUCATT against RHOU, for which the median seed-adjusted z-score was -1.44 (active). In the case of AAACGAUGUUGAUGUCCAATT against ATP6V1E1 it was -0.312 (inactive); in that of GCAUCACCCAAGUAGUUAUTT against SFXN2, 0.365 (inactive). With GAUCUAUUCUUAAUGCCGATT against TFB1M the figure was 0.172 (inactive). For CACAGGUAAUCAUACCCUATT against NDUFA9, the median seed-adjusted z-score was -0.325 (inactive). Regarding AGCCUGCGGUUUUCUGUAUTT against SYT12, the median seed-adjusted z-score is -0.329 (inactive). With GGCCUAGUGUAAUCUCCCATT against ZNF774 the figure was -0.0834 (inactive). For CUUAACCUGUGGAAUCGAATT against NIPA2, the median seed-adjusted z-score was -0.103 (inactive). In the case of AGGAAGAAUUUAAUCCUGATT against CYP26A1 it was 0.0569 (inactive); in that of CUUGUGUUCUGAGAAUACATT against KRT83, 1.15 (active); in that of CGCCUUGAAUGGGAGCAAATT against C2, -0.0549 (inactive).

For ACAUGAUCAUCAGUGUGAATT against FABP4, the median seed-adjusted z-score is 0.227 (inactive). In the case of AAAUGCAAUUCAAGCCUUUTT against GFRA1 it was 0.125 (inactive); in that of GCUCCUGUAUGAAUGCAAUTT against FBP2, 0 (inactive); in that of GCAGCGACCUUUCAGAACATT against SALL1, -0.526 (inactive).

Turning to GGGACACGCUAAAAGGAGATT against GNB4, the median seed-adjusted z-score is 0.015 (inactive). For the sequence CAACCUGCUCUACAGCAAATT against PRSS27, the median seed-adjusted z-score was 1.03 (active). As for GCUUGAAGAGUUUGGCUGGTT against DUSP15, the median seed-adjusted z-score is 0 (inactive). As to CGCUGACCCUGGAGAUGUATT against CALY, the median seed-adjusted z-score was 0.216 (inactive). For GGAAUGGACUCAGUGAUCATT against PFTK1, the median seed-adjusted z-score was 0.088 (inactive). With GAAAAAGGGUCACCAGAAATT against TSG101, the median seed-adjusted z-score is 1.48 (active).

Regarding GCAUCCGGAUUCUUGAUGATT against PGK2, the median seed-adjusted z-score is -0.127 (inactive). Regarding GGAGGCUUCUUUAUGAAUUTT against FXYD4, the median seed-adjusted z-score is -0.0447 (inactive). In the case of CAACGAAGAGGGCAUGUUUTT against MEOX2, the median seed-adjusted z-score is 1.36 (active). In the case of GUCUUAGAAUGAGUAGCAATT against KCNMA1, the median seed-adjusted z-score was 0 (inactive). For the sequence GGUCAGAACAUUCACCGAATT against CFTR, the median seed-adjusted z-score was -1.23 (active). With AGCCGACAGUGGUGCACUATT against PLA2G15 the figure was 0 (inactive); with GCUGCGUCUCCCUUCCAAATT against GP1BB, -0.711 (inactive); with GGAGAGUGGUGAUCGGAUATT against MYOM3, -0.012 (inactive).

Consider CGACCGCACCUGGAAUGAATT against PLA2G4D, for which the median seed-adjusted z-score is -0.233 (inactive).

For the sequence UGAUUGCACGAACAGCAAATT against MED21, the median seed-adjusted z-score was -1.3 (active). For the sequence CAACGAUGGUGUACUACAATT against ABCC9, the median seed-adjusted z-score is 0.376 (inactive). With GAAACCAAGUCAUAUGAAATT against CRTAP the figure was 0.581 (inactive); with CAAGAUUCUUGACCUUGAATT against PDP2, -0.0726 (inactive); with CCAUCAUGAUGCUAGCUAUTT against AP3B2, -2.45 (active). With CGGAGUCUGCGCUUCGUUATT against ACP2 the figure was -0.00569 (inactive); with GUGUGGUACAGAACAUUUATT against GUCA1C, -0.617 (inactive); with AAGACGAACUUGAGCUGGATT against MAPK8IP1, 0.576 (inactive).

CCAACAAACUCACCAUACATT against KREMEN1: the median seed-adjusted z-score is 0 (inactive). In the case of GGACACCUGUGAACCGCAUTT against ARID3A it was -1.11 (active). In the case of CAGACUCUCCGAUCUCUGATT against NRIP3 it was -0.699 (inactive); in that of GCGUGUUCGUGCACGUCUATT against MOBKL2A, 0.268 (inactive). With AGAUCGACAAGAUGCAAGATT against FOXN1 the figure was 0.226 (inactive). On to CGACUGGAUUAAGCAGUAUTT against ATP6V1C1, for which the median seed-adjusted z-score is 0.0821 (inactive).

Consider CUGCUACCUCUGACCCAAATT against DTD1, for which the median seed-adjusted z-score was -1.58 (active). With CUUCAGUGCUGAUCAGGUATT against NDUFA2, the median seed-adjusted z-score is -0.694 (inactive). With GGACAUGAACCUUAACGAATT against DIAPH2 the figure was -0.0149 (inactive). In the case of GGACCACUAUUUACAGCAATT against FUCA2 it was 0.562 (inactive); in that of CUCCUUCCCGGAUGAUUUATT against KLF17, -0.131 (inactive).

For the sequence CGAUGUAUGACGAGGAAAATT against BTNL3, the median seed-adjusted z-score is 0 (inactive).

Turning to CGAUGAACGAGUACAUUGATT against GRIA2, the median seed-adjusted z-score is -1.02 (active). With GUAUAGAUCUCUAUUUCUATT against COPZ1 the figure was -1.02 (active).

As to CCAUUUGAGGUGAACCGUATT against RFWD3, the median seed-adjusted z-score is 0.554 (inactive). With CCAGUGUCAUAAACCUGUATT against NUDT4 the figure was -0.0306 (inactive); with GGAAGAUUGUCGCUCCUCATT against TFAP2C, 1.28 (active); with GCCUGUUCGAAAGCGCAAATT against UBR4, 0.602 (inactive). With CCAGACCACUUGCUAUGAATT against GATA6 the figure was 0.546 (inactive).

CCUAAAUGAUCGCAAAGUATT against PABPC1: the median seed-adjusted z-score was -0.126 (inactive).

Turning to GCAUGGGUUUUAUUAUAUATT against CCL11, the median seed-adjusted z-score is -0.221 (inactive). With GCAUGUACGACCAAUGUAATT against NR3C1 the figure was -0.47 (inactive); with CACUGUCCUUGGGUGAAUATT against ZDHHC20, -0.936 (inactive). On to CAAUGUGGUGUAUAAUACATT against VNN2, for which the median seed-adjusted z-score is -0.583 (inactive). In the case of GCAAGAGAGUCUCAAAUUUTT against EVX1 it was 1 (active); in that of GAGUGGGAAUGGUCAGGCUTT against ADORA2B, -0.471 (inactive); in that of GCUUAUAUGGUGUACAUUUTT against ELOVL6, 0.742 (inactive). In the case of GCUCAGCCCUUACUGUACATT against ZNF569, the median seed-adjusted z-score was 0.425 (inactive).

With GCUCUUCGAGAGAACCUGUTT against TUBG1, the median seed-adjusted z-score was 0.618 (inactive).

On to GGCUUUAAGAUCACGCAGATT against SNRPA, for which the median seed-adjusted z-score was -2.09 (active).

Consider CAACUUGGACAAGACCUUATT against GYS1, for which the median seed-adjusted z-score was 0.874 (inactive). Consider GCAGAGCAAUGGGAGAGAATT against EPHB4, for which the median seed-adjusted z-score was -0.143 (inactive).

With GCUCAACAGUCCCUAGUUATT against RSC1A1, the median seed-adjusted z-score is 0.438 (inactive). GGCUAAUACUGGAAUUGCUTT against SLC38A2: the median seed-adjusted z-score is -1.04 (active). In the case of GAUUGGACCUAACAAUGGATT against NEIL3 it was 0.0736 (inactive); in that of AGAGAUACUUCUUAAAUCATT against YAP1, -0.247 (inactive). In the case of CGAGUUCUAUCUUGAGAAUTT against TEX13A it was -1.22 (active). For the sequence GAAAUGUACCCUCCAGAAATT against CCNB1, the median seed-adjusted z-score was 0.163 (inactive).

The record behind these values is PubChem BioAssay AID1347426 (Functional Genomics Laboratory (NCATS/FGL), 2020).
